Data on five compounds can be found in PubChem BioAssay.

Records with an inconclusive call do not appear. Activity calls are given as the source filed them.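 Rule for the calls, unless noted: active = RAM network inhibition above 8.4% in each of two replicates, 3 SD over the compound average; inconclusive = above 8.4% inhibition in only one replicate; inactive = 8.4% inhibition or less in each replicate.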

Assay [1] in a line: reducers of endogenous Her2 protein level, primary screen, SKBR3 breast tumor cells, AlphaScreen, ATP viability (AID 461;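 active = Her2 level under about 52% in both replicate screens, with viability over 70% of control, limit read from the data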;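 for Her2 level: lower value means less Her2 protein in the cells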;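 for viability: percent of carrier control wells set as 100% viability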). Conditions: 18-24 h, measured here: SKBR3 viability, ATP luminescence, at 10 µM.
Assay [2] addresses Receptor tyrosine-protein kinase erbB-2 (Homo sapiens) (UniProt P04626). The description is as above. Conditions: 18-24 h, at 10 µM, stronger effect = lower value.
The nature of assay [3]: SK-BR-3 cell growth inhibitors, pilot screen, 24 h, human (AID 572;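 active = viability at or below 10% of carrier control in both of two separate runs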;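 note: compound exposure lasted between 18 and 24 h rather than exactly 24 h; 100% = carrier-treated control wells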). Particulars: SK-BR-3 viability, CellTiter-Glo luminescence, at 10 µM, stronger effect = lower value.
Assay [4] can be described thus: HUVEC growth inhibition – cell-based, human, primary screen (AID 575;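 active = viability at or below 30% in both replicate assays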;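 note: 100% = median of untreated cell wells with 0.1% DMSO on each plate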). Particulars: HUVEC proliferation, CellTiter-Glo luminescence, 72 h; at 10 µM; stronger effect = lower value. In general terms: Cellular ATP, detected with luciferase, serves as a proxy for viable cell number.
A short description of assay [5]: growth inhibitors of H69AR lung tumor, primary screen, human, duplicate replicates (AID 580;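 active = viability at or under a set limit in both replicates, limit being median viability minus 3 SD, cut at about 48% in these data, passing the limit was not always enough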;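 note: 100% = mean luminescence of untreated wells and 0% = no signal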). Particulars: H69AR lung tumor cells viability, ATP luminescence, 72 h; at 10 µM; stronger effect = lower value.
Assay [6] is described as follows: reversal of MRP1-mediated doxorubicin resistance, pilot screen, H69AR cells, doxorubicin co-treatment (AID 601;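 active = viability loss from added drug above about 55%, and viability with drug at most 40%, in both replicates, limit read from the data, passing the limit was not always enough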). Particulars: CellTiter-Glo, 72 h, at 10 µM; for differential viability (reversal): stronger effect = higher value.
Assay [7] can be described thus: 384-well plate pilot, post-Golgi transport modulator project, inhibition of yeast transport mutant growth (AID 636; in the data active = inhibition above about 31%). Conditions: absorbance 615 nm, about 18 h, stronger effect = higher value.
Assay [8] is described as follows: growth suppression of yeast trafficking mutant, preliminary HTS, modulators of trafficking downstream of Golgi apparatus project, 1536-format plate, OD 615 nm (AID 637; in the data active = inhibition above about 30%). Conditions: yeast transport mutant growth, absorbance 615 nm, 18 h; stronger effect = higher value.
Assay [9] is described as follows: OD615 S. cerevisiae growth inhibition, permissive medium, pilot counter-assay, permissive growth control for S. cerevisiae lifespan shortening project (AID 705;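 active = growth inhibition above 25% in both replicates, a cutoff set 3 SD above the mean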). Conditions: OD615, 24 h, at 10 µM, stronger effect = higher value.
The nature of assay [10]: Restrictive medium S. cerevisiae growth inhibition, OD615, pilot screen of yeast lifespan reduction project, restrictive growth control (AID 706;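 active = growth inhibition above a set limit, 3 SD over mean compound inhibition, in both replicates, cut at about 43% in these data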;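 note: modified DeaD lifespan yeast strain shifted to restrictive glucose medium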). Particulars: OD615, 48 h, at 10 µM, stronger effect = higher value.
Assay [11] can be described thus: viability gain of MRP-1-high H69AR cells under doxorubicin, pilot screen, MRP-1 activator project, CellTiter-Glo, duplicate (AID 807;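 active = viability increase at or above a cutoff of the median across tested compounds plus 3 SD, cut at about 8.5% in these data, passing the limit was not always enough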;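 note: compound pretreatment 18-22 h then 72 h combined with doxorubicin; 0% = doxorubicin alone and 100% = vehicle without doxorubicin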). Particulars: H69AR viability with doxorubicin, CellTiter-Glo luminescence; at 10 µM; stronger effect = higher value.
The nature of assay [12]: growth suppression of beta-catenin knockout HCT116, pilot screen, human colon tumor cells (AID 823;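 active = cell viability at or below a set limit in both duplicate runs, the limit being the all-compound median minus 4 SD, cut at about 23% in these data, passing the limit was not always enough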;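 note: 0% = wells killed by 20 µM Hyamine and 100% = untreated DMSO cell wells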). Conditions: CellTiter-Glo, 60 h, at 10 µM, stronger effect = lower value.
The nature of assay [13]: growth suppression of PTEN-deleted HCT116, pilot screen, cell-based, HCT116 clonal line, CellTiter-Glo (AID 824;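 active = viability at or below 27.92% in each of two runs, the all-compound median minus 4 SD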;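 note: 0% = 20 µM Hyamine control and 100% = vehicle cell control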). Conditions: 60 h, at 10 µM, stronger effect = lower value.
Assay [14] can be described thus: inhibitors of the yeast RAM network, pilot screen, dse1pr::URA3 reporter, 5-FOA selection (AID 869;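 active = inhibition over a set limit, the all-compound mean plus 3 SD, in both replicate runs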;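 note: 0% = DMSO wells with no growth and 100% = 10 µM 1-NA-PP1 with full growth; RAM network block rescues cells from 5-FOA so hits raise OD615 growth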). Conditions: S. cerevisiae dse1pr::URA3 5-FOA growth, OD615, 2 d; at 10 µM; stronger effect = higher value; strain carries analog-sensitive mutant Cbk1 kinase.
Assay [15] can be described thus: RAM signaling pathway blockade in yeast – S. cerevisiae, Pdr1DBD-CYC8 efflux-inhibited sensitized strain, primary screen (AID 1298).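 Note: 0% = DMSO untreated cells without growth and 100% = 10 µM 1-NA-PP1 full growth; higher means more yeast growth rescued from 5-FOA killing.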 Conditions: S. cerevisiae cbk1-as DSE1-URA3 strain, 5-FOA growth OD615, 2 d; at 50 µM; stronger effect = higher value.
Setting [16] is: H69AR cells + 2 uM doxorubicin, measured here: viability with 2 uM doxorubicin, stronger effect = lower value.
Setting [17] is: H69AR cells, compound alone cytotoxicity.

Receptor tyrosine-protein kinase erbB-2 (Homo sapiens), sequence (P04626 whole entry, looked up): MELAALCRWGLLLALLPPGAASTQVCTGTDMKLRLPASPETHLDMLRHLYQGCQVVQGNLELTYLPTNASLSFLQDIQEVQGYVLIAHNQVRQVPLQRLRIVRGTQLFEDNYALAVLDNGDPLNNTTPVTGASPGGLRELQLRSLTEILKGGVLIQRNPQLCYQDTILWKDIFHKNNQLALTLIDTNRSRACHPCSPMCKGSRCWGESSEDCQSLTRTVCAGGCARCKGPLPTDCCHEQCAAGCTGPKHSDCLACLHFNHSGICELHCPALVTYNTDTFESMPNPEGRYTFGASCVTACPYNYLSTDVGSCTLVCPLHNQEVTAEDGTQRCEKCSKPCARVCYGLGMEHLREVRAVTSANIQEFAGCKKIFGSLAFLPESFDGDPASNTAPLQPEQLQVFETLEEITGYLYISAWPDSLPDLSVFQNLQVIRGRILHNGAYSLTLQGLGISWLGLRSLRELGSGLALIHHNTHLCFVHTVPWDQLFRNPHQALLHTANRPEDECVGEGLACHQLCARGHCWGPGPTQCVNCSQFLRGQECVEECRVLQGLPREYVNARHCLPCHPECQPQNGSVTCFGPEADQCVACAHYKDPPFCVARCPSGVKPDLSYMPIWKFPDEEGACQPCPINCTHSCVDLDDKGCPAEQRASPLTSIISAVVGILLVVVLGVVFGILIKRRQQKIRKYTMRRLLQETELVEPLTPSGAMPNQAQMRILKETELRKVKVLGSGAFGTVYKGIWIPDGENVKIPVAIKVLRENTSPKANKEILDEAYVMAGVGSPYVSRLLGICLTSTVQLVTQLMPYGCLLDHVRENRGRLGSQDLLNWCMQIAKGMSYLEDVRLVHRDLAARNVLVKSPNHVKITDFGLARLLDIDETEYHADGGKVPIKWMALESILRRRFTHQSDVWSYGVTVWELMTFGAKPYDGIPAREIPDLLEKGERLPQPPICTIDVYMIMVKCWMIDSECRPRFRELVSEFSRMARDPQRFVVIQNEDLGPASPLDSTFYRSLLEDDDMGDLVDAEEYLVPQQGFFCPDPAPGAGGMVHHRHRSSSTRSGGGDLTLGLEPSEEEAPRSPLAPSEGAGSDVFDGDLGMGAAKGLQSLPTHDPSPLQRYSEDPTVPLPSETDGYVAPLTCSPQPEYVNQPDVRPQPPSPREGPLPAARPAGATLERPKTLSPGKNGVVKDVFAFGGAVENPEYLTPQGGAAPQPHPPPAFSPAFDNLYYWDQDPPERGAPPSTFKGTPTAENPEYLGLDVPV

The term viability denotes a read-out of living cells in per cent, often relative to untreated cells. As a reminder, the inhibition is the change of the read-out against control, counted positive when it falls. On to `CCOC(=O)c1sc2nc(NC(=O)C3CCCCC3)sc2c1C`, for which the viability was 95.5% in assay [1]; 95.5% (inactive) in [3]; 58.7% (inactive) in [4]; 76.9% (inactive) in [5]; 75.7% in assay [6] (setting [16]); 76.9% in assay [6] (setting [17]). The viability in [12] was 89.1% (inactive); in assay [13], 95.2% (inactive). Besides, in [2], the Her2 level is 92.5% (inactive). In assay [6] (H69AR cells + 2 uM doxorubicin), the differential viability (reversal) was 1.21% (inactive). Besides, the inhibition in assay [7] is -0.4% (inactive); in assay [8], -7.21% (inactive); in [14], 3.21% (inactive). The growth inhibition in [9] was -4.09% (inactive); in assay [10] it was -7.62% (inactive). Also, the viability increase in assay [11] is -0.22% (inactive). Also, the RAM network inhibition in assay [15] is 4.73% (inactive).
Take `COc1cc2c(cc1OC)CN(C(=O)CSc1nnc3scc(-c4ccccc4)n13)CC2`: the viability in assay [1] is 96%; in assay [3], 96% (inactive); in assay [4], 86.7% (inactive); in assay [5] it was 85.3% (inactive); in assay [6] (setting [16]), 77.2%; in [6] (setting [17]) it was 85.3%. The viability was 99.4% (inactive) in assay [12] and 94.6% (inactive) in assay [13]. Also, the Her2 level in [2] was 97% (inactive). Further, in assay [6] (H69AR cells + 2 uM doxorubicin), the differential viability (reversal) was 8.16% (inactive). The inhibition in assay [7] was -0.53% (inactive); in [8] it was -3.77% (inactive); in assay [14], 1.08% (inactive). Further, the growth inhibition in assay [9] was 16.4% (inactive); in assay [10], 69% (active). Further, the viability increase in assay [11] is -3.13% (inactive). For the same compound, the RAM network inhibition in [15] is 3.4% (inactive).
Consider `O=C(Nc1ccc2c(c1)OCCO2)NC1CCCCC1`, for which the viability in [1] was 126%; in assay [3], 126% (inactive); in assay [4], 89.5% (inactive); in assay [5] it was 85.9% (inactive); in assay [6] (setting [16]) it was 82.7%; in assay [6] (setting [17]), 85.9%. Moreover, the viability was 86.8% (inactive) in assay [12] and 85.5% (inactive) in assay [13]. Besides, in assay [2], the Her2 level was 98.5% (inactive). Further, the differential viability (reversal) in assay [6] (H69AR cells + 2 uM doxorubicin) was 3.18% (inactive). For the same compound, the values for the inhibition in assay [7], in assay [8] and in assay [14] were -4.27% (inactive), -1.13% (inactive) and 1.55% (inactive), respectively. The figures for the growth inhibition in [9] and in assay [10] were -1.73% (inactive) and 4.4% (inactive), respectively. In addition, the viability increase in assay [11] is -0.85% (inactive). In addition, in assay [15], the RAM network inhibition was -0.57% (inactive).
In the case of `COc1ccc2c(c1)CCc1cc(C(=O)N3CCN(c4ccc(N5CCOCC5)nn4)CC3)sc1-2`, the viability in assay [1] was 93.5%; in [3], 93.5% (inactive); in assay [4] it was 98.4% (inactive); in assay [5] it was 63.7% (inactive); in [6] (setting [16]) it was 75.1%; in assay [6] (setting [17]) it was 63.7%. Also, the viability in assay [12] is 60.4% (inactive); in assay [13] it was 59% (inactive). The Her2 level in assay [2] was 79% (inactive). For the same compound, in assay [6] (H69AR cells + 2 uM doxorubicin), the differential viability (reversal) is -11.4% (inactive). Moreover, the inhibition in assay [7] was -3.08% (inactive); in assay [8], 0.33% (inactive); in [14], 0.905% (inactive). Moreover, the growth inhibition in assay [9] was 3.63% (inactive); in assay [10], 3.83% (inactive). Moreover, the viability increase in assay [11] is -1.37% (inactive). The RAM network inhibition in [15] is 0.73% (inactive).
As to `Cc1ccc2c(c1)-c1c(cnn1CC(=O)NC(C)CCc1ccco1)CO2` (stereo not given), the viability in assay [1] was 85.5%; in assay [3], 85.5% (inactive); in assay [4] it was 91.5% (inactive); in assay [5] it was 85.9% (inactive); in [6] (setting [16]), 91.1%; in assay [6] (setting [17]) it was 85.9%. The viability in [12] is 88.8% (inactive); in [13], 87% (inactive). Besides, in [2], the Her2 level was 87% (inactive). For the same compound, the differential viability (reversal) in assay [6] (H69AR cells + 2 uM doxorubicin) was -5.22% (inactive). Moreover, the inhibition in [7] was -4.36% (inactive); in assay [8] it was 0.83% (inactive); in assay [14], 2.04% (inactive). Further, the growth inhibition in [9] is -10.4% (inactive); in [10] it was -5.76% (inactive). Besides, the viability increase in assay [11] was -3.78% (inactive). Further, the RAM network inhibition in assay [15] is 7.88% (inactive).
